# Compound activity as filed in PubChem BioAssay.
# Peg3 promoter = Peg3 promoter-driven luciferase inhibitors, primary screen, cell-based, HeLa, luciferase luminescence. HeLa PEG-Prom luciferase reporter, overnight. AID 588405, 2011. 360,000 tested, 1.7% active. inhibition, % at 20 µM;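 active means inhibition of at least 50% at 20 µM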
# TRPM1 prom inh = inhibitors of MITF-dependent TRPM1 promoter reporter, primary screen, cell-based, SK-MEL-5, single point, luciferase. SK-MEL-5 TRPM1 promoter luciferase, 24 h. inhibition, % at 12.5 µM. 330,000 tested, 0.83% active;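 active means mean inhibition across replicates of 60% or more, whatever share of single replicates reaches that level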
# HIF-2a inh = HIF-2a reporter inhibitors, primary screen, luminescence, 786-0 RCC cells; 360,000 tested, 0.72% active; inhibition, % at 18.8 µM; 786-0 RCC cells HIF-2a reporter, luciferase luminescence, overnight;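 active means inhibition of the luminescence signal of 40% or more relative to plate controls, in a single-dose primary screen at 18.75 µM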
# CHOP inh = inhibitors of CHOP promoter induction, primary screen, cell-based, unfolded protein response, luciferase reporter; CHO-K1 CHOP-promoter luciferase, tunicamycin-induced, 15-18 h; inhibition, % at 10 µM; 220,000 tested, 3.8% active;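 active means compounds that reduced the stress-induced luciferase reporter signal by more than about 70% of percent inhibition, limit read from the data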
# CF NFkB inh = inhibitors of PAF-induced NF-kB signaling, primary screen, cell-based, GFP fluorescence, uHTS. 360,000 tested, 0.86% active. AID 588850, 2011. KKLEB NF-kB-GFP reporter, GFP fluorescence overnight. inhibition, % at 5 µM;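 active means at least 50% inhibition at 5 µM, scaled per plate between neutral and stimulator controls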;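 further: PAF is a Pseudomonas aeruginosa culture filtrate used as stimulus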
# KKLEB tox = cytotoxicity in KKLEB CF airway cells, primary screen, cytotoxicity control for CF NF-kB inhibitor project, cell-based, uHTS, fluorescence assay plates | KKLEB CF airway cells viability, ATPlite luminescence, overnight; hits give low values; cells stimulated with P. aeruginosa culture filtrate | activity change (cytotoxicity), % at 5 µM | 360,000 tested, 0.36% active;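 active means corrected activity change at or below -50% at 5 µM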
# Mdm2 MdmX conf = retested Mdm2-MdmX interaction blockers, confirmation, cell-based, luminescence, single concentration, set 2. shares compounds with HIF-2a inh. SaOS-2 split-luciferase Mdm2/MdmX complementation. inhibition, % at 8 µM. 740 tested, 99% active;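 active means mean inhibition of the luminescence signal across two replicates at or above 26 percent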
# Target sequence (O15151 whole entry, looked up): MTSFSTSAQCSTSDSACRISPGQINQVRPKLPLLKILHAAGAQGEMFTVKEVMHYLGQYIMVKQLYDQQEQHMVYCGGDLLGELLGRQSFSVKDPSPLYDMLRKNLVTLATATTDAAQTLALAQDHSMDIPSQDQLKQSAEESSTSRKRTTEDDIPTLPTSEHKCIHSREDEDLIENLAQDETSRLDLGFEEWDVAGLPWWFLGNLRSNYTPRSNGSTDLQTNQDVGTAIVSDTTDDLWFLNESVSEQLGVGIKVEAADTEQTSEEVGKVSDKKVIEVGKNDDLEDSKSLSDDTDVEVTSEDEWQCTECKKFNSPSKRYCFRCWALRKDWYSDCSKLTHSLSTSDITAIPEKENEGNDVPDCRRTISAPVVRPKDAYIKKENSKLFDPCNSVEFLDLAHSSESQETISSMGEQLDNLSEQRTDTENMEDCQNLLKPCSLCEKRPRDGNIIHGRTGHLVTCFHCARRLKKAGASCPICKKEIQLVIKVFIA
# Target sequence (Q00987 whole entry, looked up): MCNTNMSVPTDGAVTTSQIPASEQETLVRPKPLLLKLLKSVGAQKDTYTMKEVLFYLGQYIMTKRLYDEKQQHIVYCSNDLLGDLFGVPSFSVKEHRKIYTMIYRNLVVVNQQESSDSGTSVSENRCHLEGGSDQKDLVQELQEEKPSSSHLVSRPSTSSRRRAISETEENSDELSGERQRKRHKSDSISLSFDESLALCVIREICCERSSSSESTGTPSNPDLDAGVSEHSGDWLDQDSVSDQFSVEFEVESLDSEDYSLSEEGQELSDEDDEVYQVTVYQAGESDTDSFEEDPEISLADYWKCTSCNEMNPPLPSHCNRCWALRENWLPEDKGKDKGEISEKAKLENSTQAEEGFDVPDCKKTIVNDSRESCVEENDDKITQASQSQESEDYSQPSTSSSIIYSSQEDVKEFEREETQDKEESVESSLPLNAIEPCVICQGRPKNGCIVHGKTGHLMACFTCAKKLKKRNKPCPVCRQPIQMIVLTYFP
# HIF-2a conf = HIF-2a reporter inhibitor retest, confirmation, luminescence, 786-0 RCC cells; shares compounds with HIF-2a inh; inhibition, % at 18.8 µM; HIF-2a luciferase reporter luminescence, overnight; 1,800 tested, 56% active;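 active means mean inhibition across four replicates of at least 40 percent at the single tested concentration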
# HIF-1a counter = HIF-1a luciferase reporter signal reduction – MiaPaCa-2 cells, single concentration, counter-screen for HIF-2a inhibitor project, confirmation; shares compounds with HIF-2a inh; MiaPaCa-2 HIF-1a luciferase reporter, desferoxamine, overnight; 1,800 tested, 72% active; inhibition, % at 18.8 µM;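 active means mean inhibition of the reporter signal across four replicates at the single tested dose of 50% or more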
# A number is an active result; 0 = inactive; - = no result shown. Rows were chosen to be rich in hits. Some 4.3% of all compounds tested hit in one or more screens of this group.
SMILES,Peg3 promoter,TRPM1 prom inh,HIF-2a inh,CHOP inh,CF NFkB inh,KKLEB tox,HIF-2a conf,HIF-1a counter,others
CCCn1nc([N+](=O)[O-])c(C(C#N)c2nc3ccccc3s2)c(Cl)c1=O (stereo not given),0,0,52,0,0,-55,-,-,Mdm2 MdmX conf=100
N#C/C(=C\c1ccccc1[N+](=O)[O-])C(=O)NC1CCCCC1,0,0,0,0,0,0,-,-,
O=C(Nc1ccccc1C(=O)NCc1ccco1)Nc1cccc2ccccc12,0,0,54,0,0,0,0,0,
COc1cccc2[nH]c3ccccc3c(=O)c12,0,0,0,-,0,0,-,-,
Cc1ccc(/C=C2\CC(C)CC3=C2NC(=S)NC3c2ccc(C)cc2)cc1 (stereo not given),0,0,0,0,0,0,-,-,
COc1ccc(-c2cnc3c(NC=O)cc(-c4cccc(NS(C)(=O)=O)c4)cn23)cc1OC,69,-,51,-,93,-62,79,0,
CC(=O)Nc1ccc(Nc2cc(C)nc3c(-c4ccccc4)cnn23)cc1,0,0,53,0,0,0,78,93,
CC(=NNC(=S)Nc1ccc(C)cc1)c1ccccn1,74,0,61,-,0,0,0,0,
Cc1ccc(-c2nc(NC(=O)c3nn(C)cc3[N+](=O)[O-])sc2C)cc1C,109.0,79.2,65.8,0,0,0,0,104.8,Mdm2 MdmX conf=100.2
Cc1cccc(/C=N/NC(=O)c2ccncc2)n1,0,0,0,-,0,0,-,-,
CCOc1ccc(N=C(NN)c2ccc3ccccc3n2)cc1,0,0,48.9,0,0,0,45.1,66.2,
CNC(=O)c1ccsc1NC(=O)CS(=O)(=O)c1ccc(Cl)cc1,0,0,0,-,0,0,-,-,
CCN(CC)CCOc1ccc(Br)cc1,0,0,0,0,0,0,-,-,
COc1ccc(S(=O)(=O)NC2CC(C)(C)NC(C)(C)C2)cc1C(C)C,0,0,0,0,0,0,-,-,
Cn1cc(/C=C/c2cc[n+](C)cc2)c2cc(F)ccc21,0,0,0,-,0,0,-,-,
CCN(CC)CCOc1ccc2c(c1)C(=NO)c1cc(OCCN(CC)CC)ccc1-2,107,103,54,0,0,0,0,107,
CCOc1ccc2nc(Cl)c(C3CC(c4ccco4)=NN3S(C)(=O)=O)cc2c1 (stereo not given),0,0,44.8,0,0,0,0,0,
CCOC(=O)C1Nc2ccc(C(F)(F)F)cc2C2c3ccccc3CC12 (stereo not given),0,0,0,-,0,0,-,-,Mdm2 MdmX conf=65.8
COC(=O)c1nccc2c1[nH]c1ccccc12,0,0,0,-,0,0,-,-,
CC(C)[C@H](NS(=O)(=O)c1ccccc1)C(=O)OCC(=O)N1N=C(c2ccc(Cl)cc2)CC1c1ccco1 (stereo not given in full),0,0,50,0,0,0,0,89,
CC(C)(C)NCCC(O)c1cc(C(F)(F)F)nc2c(C(F)(F)F)cccc12 (stereo not given),0,0,0,-,0,0,-,-,
O=C(NCCCN1CCOCC1)c1ccc(-n2nc(C(F)(F)F)cc2-c2cccs2)cc1,55,0,45,76,0,0,0,66,
Cn1cc([N+](=O)[O-])c(C(=O)Nc2nc(-c3ccc(Cl)cc3)cs2)n1,106.5,83.2,93.9,0,88.9,-95.2,86.2,105.0,
Cc1ccc(N2C(=O)CCC(C(=O)O)C2c2cccs2)cc1 (stereo not given),0,0,0,-,0,0,-,-,
O=C(CCCC(=O)N/N=C\c1ccccn1)N/N=C\c1ccccn1,0,0,0,0,0,0,-,-,
SMILES,Peg3 promoter,TRPM1 prom inh,HIF-2a inh,CHOP inh,CF NFkB inh,KKLEB tox,HIF-2a conf,HIF-1a counter,others
O=C(Nc1ccc(F)c(Cl)c1)c1ccc2sc([C@H]3C[C@H](O)[C@@H](CO)O3)nc2c1,0,-,0,-,0,0,-,-,
Cc1ccc(S(=O)(=O)Nc2ccc(Br)cc2C(NCC(=O)O)c2ccccc2)cc1 (stereo not given),0,0,0,0,0,0,-,-,
Cn1c(=S)n(C)c2ccccc21,0,0,55.3,0,0,0,0,0,
COc1cc(/C=C/C(=O)OCC(=O)N2CCCCCC2)cc(OC)c1OC,0,-,0,-,0,0,-,-,
Cc1ccc(/C=N/Nc2cccc(C(=O)O)c2)s1,0,0,62,80,0,0,59,0,
O=C(Oc1ccc2c(c1)OCC2=O)c1ccc(Cl)cc1,0,0,0,0,0,0,-,-,
Cc1[nH]nc(-c2ccc(O)cc2O)c1-c1ccc(Cl)cc1,0,0,0,0,0,0,-,-,
COc1ccc(NC(=O)/C(C#N)=C/c2ccc(Sc3nncn3C)c([N+](=O)[O-])c2)cc1,0,0,43,0,0,0,0,0,
Cc1cc(C)c2sc(N(CCCN(C)C)C(=O)c3ccc(S(=O)(=O)N4CCc5ccccc5C4)cc3)nc2c1,96,89,63,-,0,-78,57,100,
CSCCOC(=O)C1=C(C)NC(=O)NC1c1ccc2c(c1)OCO2 (stereo not given),0,0,0,-,0,0,-,-,
CCCOc1ccc(C(=O)C(CN2CCOCC2)c2ccccc2)cc1 (stereo not given),94,0,63,0,0,0,0,100,
COc1ccc(C(=O)/C(=C\c2ccco2)N2C=CC=CC2=C(C#N)C#N)cc1,104,96,96,107,94,-87,-,-,Mdm2 MdmX conf=100
COc1cc2c(cc1OC)[C@@H](c1ccccc1)CN(C)CC2,-,-,-,0,-,-,-,-,
OC(COCc1ccccc1)Cn1cnc2ccccc21 (stereo not given),0,0,0,0,0,0,-,-,
COC(=O)c1ccc(CN(c2ccc(C(=O)O)c(O)c2)S(=O)(=O)c2ccc(Cl)c([N+](=O)[O-])c2)cc1,54.9,0,76.5,-,0,0,0,57.2,
